Data published in PubChem BioAssay AID1159580 (chemical genetic matrix, 2015).
Values joined by “and” are separate entries in the source; they are usually repeats but may differ in a detail not shown here. Equal values may be shown once. In all, about 5,500 compounds went through this assay and about 2,000 (36%) were called active. Not shown: some 18% with an inconclusive outcome. No stated cut-off is given here; in the data, active means normalized growth mostly below about 0.91 (no sharp cut-off); inconclusive means no clear call, values can overlap the other calls; inactive means mostly above about 0.92. The list shows a part of the results.

Assay: chemical genetic growth profiling, strain panel (AID 1159580);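 further: tested at 20 µM; growth read once vehicle control cultures reached saturation at 30 °C; 1 = growth at the plate median or of vehicle wells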
Settings: growth OD

Measured: normalized growth

COc1ccc(CCCOc2cc(CCn3ccnc3)ccc2OC)cc1
inactive: S. cerevisiae deletion strains, locus YER002W, strain NOP16, stronger effect = lower value 1.03

CCN(CCCCOC(=O)c1ccc(OC)c(OC)c1)C(C)Cc1ccc(OC)cc1 (stereo not drawn)
inactive: S. cerevisiae deletion strains, locus YAL013W, strain DEP1, stronger effect = lower value 0.982 | S. cerevisiae deletion strains, locus YBR021W, strain FUR4, stronger effect = lower value 0.989 | S. cerevisiae deletion strains, locus YBR229C, strain ROT2, stronger effect = lower value 0.95 | S. cerevisiae deletion strains, locus YCL029C, strain bik1, stronger effect = lower value 0.99 | S. cerevisiae deletion strains, locus YDL035C, strain GPR1, stronger effect = lower value 0.972 | S. cerevisiae deletion strains, locus YDL074C, strain BRE1, stronger effect = lower value 0.987 | S. cerevisiae deletion strains, locus YDL101C, strain DUN1, stronger effect = lower value 0.988 | S. cerevisiae deletion strains, locus YDL134C, strain PPH21, stronger effect = lower value 0.988 | S. cerevisiae deletion strains, locus YDL185W, strain tfp1, stronger effect = lower value 0.991 | S. cerevisiae deletion strains, locus YDL192W, strain arf1, stronger effect = lower value 0.982 | S. cerevisiae deletion strains, locus YDR101C, strain arx1, stronger effect = lower value 0.995 | S. cerevisiae deletion strains, locus YDR150W, strain NUM1, stronger effect = lower value 0.96 | S. cerevisiae deletion strains, locus YDR162C, strain NBP2, stronger effect = lower value 0.977 | S. cerevisiae deletion strains, locus YDR318W, strain mcm21, stronger effect = lower value 0.999 | S. cerevisiae deletion strains, locus YDR388W, stronger effect = lower value 0.998 | S. cerevisiae deletion strains, locus YDR502C, strain sam2, stronger effect = lower value 0.98 | S. cerevisiae deletion strains, locus YEL061C, strain CIN8, stronger effect = lower value 0.979 | S. cerevisiae deletion strains, locus YER110C, stronger effect = lower value 0.963 | S. cerevisiae deletion strains, locus YER155C, strain BEM2, stronger effect = lower value 0.999 | S. cerevisiae deletion strains, locus YER167W, strain BCK2, stronger effect = lower value 0.989 | S. cerevisiae deletion strains, locus YGL078C, strain dbp3, stronger effect = lower value 0.997 | S. cerevisiae deletion strains, locus YGL086W, strain mad1, stronger effect = lower value 0.965 | S. cerevisiae deletion strains, locus YGL248W, strain PDE1, stronger effect = lower value 0.98 | S. cerevisiae deletion strains, locus YGR078C, strain PAC10, stronger effect = lower value 0.995 | S. cerevisiae deletion strains, locus YGR135W, strain pre9, stronger effect = lower value 1.02 | S. cerevisiae deletion strains, locus YGR229C, strain SMI1, stronger effect = lower value 0.978 | S. cerevisiae deletion strains, locus YGR252W, strain gcn5, stronger effect = lower value 0.937 | S. cerevisiae deletion strains, locus YHR030C, strain SLT2, stronger effect = lower value 0.989 and 0.965 | S. cerevisiae deletion strains, locus YHR079C, strain IRE1 (second series), stronger effect = lower value 0.992 | S. cerevisiae deletion strains, locus YHR079C, strain IRE1, stronger effect = lower value 0.956 | S. cerevisiae deletion strains, locus YHR094C, strain hxt1, stronger effect = lower value 0.989 | S. cerevisiae deletion strains, locus YHR129C, strain ARP1, stronger effect = lower value 0.993 | S. cerevisiae deletion strains, locus YHR200W, strain rpn10, stronger effect = lower value 0.992 | S. cerevisiae deletion strains, locus YIL066C, strain RNR3, stronger effect = lower value 0.968 | S. cerevisiae deletion strains, locus YIL073C, strain SPO22, stronger effect = lower value 0.986 | S. cerevisiae deletion strains, locus YIL125W, strain kgd1, stronger effect = lower value 0.985 | S. cerevisiae deletion strains, locus YIR030C, strain dcg1, stronger effect = lower value 0.978 | S. cerevisiae deletion strains, locus YJL095W, strain BCK1, stronger effect = lower value 1.03 and 0.98 | S. cerevisiae deletion strains, locus YJL134W, strain LCB3, stronger effect = lower value 0.979 | S. cerevisiae deletion strains, locus YJL168C, strain set2, stronger effect = lower value 0.995 | S. cerevisiae deletion strains, locus YJL187C, strain SWE1 (second series), stronger effect = lower value 1 | S. cerevisiae deletion strains, locus YJR043C, strain POL32, stronger effect = lower value 1.01 | S. cerevisiae deletion strains, locus YJR066W, strain TOR1, stronger effect = lower value 0.913 | S. cerevisiae deletion strains, locus YJR075W, strain HOC1, stronger effect = lower value 0.98 | S. cerevisiae deletion strains, locus YKL009W, strain mrt4, stronger effect = lower value 0.95 | S. cerevisiae deletion strains, locus YKL068W, stronger effect = lower value 0.998 | S. cerevisiae deletion strains, locus YKL085W, strain MDH1 (second series), stronger effect = lower value 0.987 | S. cerevisiae deletion strains, locus YKL085W, strain MDH1, stronger effect = lower value 0.987 | S. cerevisiae deletion strains, locus YKL190W, strain CNB1, stronger effect = lower value 0.99 | S. cerevisiae deletion strains, locus YKR001C, strain vps1, stronger effect = lower value 0.988 | S. cerevisiae deletion strains, locus YLR039C, strain RIC1, stronger effect = lower value 0.983 | S. cerevisiae deletion strains, locus YLR058C, strain SHM2, stronger effect = lower value 0.967 | S. cerevisiae deletion strains, locus YLR102C, strain apc9, stronger effect = lower value 0.993 | S. cerevisiae deletion strains, locus YLR113W, strain HOG1, stronger effect = lower value 0.956 | S. cerevisiae deletion strains, locus YLR262C, strain YPT6, stronger effect = lower value 0.937 | S. cerevisiae deletion strains, locus YLR268W, strain sec22, stronger effect = lower value 1.07 | S. cerevisiae deletion strains, locus YLR330W, strain CHS5, stronger effect = lower value 0.977 | S. cerevisiae deletion strains, locus YLR342W, strain FKS1 (second series), stronger effect = lower value 0.985 | S. cerevisiae deletion strains, locus YLR371W, strain rom2, stronger effect = lower value 0.972 | S. cerevisiae deletion strains, locus YLR418C, strain cdc73, stronger effect = lower value 0.956 | S. cerevisiae deletion strains, locus YML016C, strain PPZ1, stronger effect = lower value 0.978 | S. cerevisiae deletion strains, locus YML032C, strain rad52, stronger effect = lower value 1 | S. cerevisiae deletion strains, locus YML124C, strain tub3, stronger effect = lower value 0.985 | S. cerevisiae deletion strains, locus YMR078C, strain ctf18, stronger effect = lower value 0.987 | S. cerevisiae deletion strains, locus YMR223W, strain ubp8, stronger effect = lower value 0.971 | S. cerevisiae deletion strains, locus YMR263W, strain SAP30, stronger effect = lower value 0.978 | S. cerevisiae deletion strains, locus YMR307W, strain GAS1, stronger effect = lower value 1.01 | S. cerevisiae deletion strains, locus YNL067W, strain RPL9B, stronger effect = lower value 1.01 | S. cerevisiae deletion strains, locus YNL128W, strain TEP1, stronger effect = lower value 0.968 | S. cerevisiae deletion strains, locus YNL153C, strain GIM3, stronger effect = lower value 1 | S. cerevisiae deletion strains, locus YNL183C, strain NPR1, stronger effect = lower value 0.9 | S. cerevisiae deletion strains, locus YNL233W, strain BNI4, stronger effect = lower value 0.996 | S. cerevisiae deletion strains, locus YNL250W, strain rad50, stronger effect = lower value 0.987 | S. cerevisiae deletion strains, locus YNL271C, strain bni1, stronger effect = lower value 0.999 | S. cerevisiae deletion strains, locus YNL298W, strain CLA4, stronger effect = lower value 0.99 | S. cerevisiae deletion strains, locus YNL307C, strain MCK1, stronger effect = lower value 0.983 | S. cerevisiae deletion strains, locus YNL322C, strain KRE1, stronger effect = lower value 0.982 | S. cerevisiae deletion strains, locus YNR052C, strain pop2, stronger effect = lower value 1.01 | S. cerevisiae deletion strains, locus YOL006C, strain TOP1, stronger effect = lower value 0.966 | S. cerevisiae deletion strains, locus YOL012C, strain htz1 1.08 | S. cerevisiae deletion strains, locus YOL147C, strain pex11, stronger effect = lower value 0.987 | S. cerevisiae deletion strains, locus YOR061W, strain CKA2, stronger effect = lower value 0.974 | S. cerevisiae deletion strains, locus YOR069W, strain VPS5, stronger effect = lower value 0.986 | S. cerevisiae deletion strains, locus YOR136W, strain idh2, stronger effect = lower value 0.981 | S. cerevisiae deletion strains, locus YOR144C, strain elg1, stronger effect = lower value 0.991 | S. cerevisiae deletion strains, locus YOR184W, strain ser1, stronger effect = lower value 0.974 | S. cerevisiae deletion strains, locus YOR231W, strain MKK1, stronger effect = lower value 0.964 | S. cerevisiae deletion strains, locus YOR316C, strain cot1, stronger effect = lower value 0.992 | S. cerevisiae deletion strains, locus YPL055C, strain LGE1, stronger effect = lower value 0.963 | S. cerevisiae deletion strains, locus YPL241C, strain CIN2, stronger effect = lower value 0.989 | S. cerevisiae deletion strains, locus YPL256C, strain CLN2, stronger effect = lower value 0.961 | S. cerevisiae deletion strains, locus YPR119W, strain clb2, stronger effect = lower value 0.987 | S. cerevisiae deletion strains, locus YPR141C, strain kar3, stronger effect = lower value 0.979 | S. cerevisiae deletion strains, locus YPR163C, strain tif3, stronger effect = lower value 0.992 | S. cerevisiae deletion strains, locus YPR167C, strain met16, stronger effect = lower value 0.997 | S. cerevisiae deletion strains, strain wtn01, stronger effect = lower value 1.01 | S. cerevisiae strains, strain wild type, stronger effect = lower value 0.98
